CYP2C9 inhib: blockers of cytochrome P450 2C9 activity – biochemical, luminescence, ADME assay, primary screen. CYP2C9 Supersomes, luciferin-H conversion. inhibition, % at 5 µM. 96,000 compounds, 20% hits. AID 777, 2007;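 active means blocking of liver enzyme CYP2C9 beyond about 50% at 5 µM, limit read from the data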
Target sequence (P11712 whole entry, looked up): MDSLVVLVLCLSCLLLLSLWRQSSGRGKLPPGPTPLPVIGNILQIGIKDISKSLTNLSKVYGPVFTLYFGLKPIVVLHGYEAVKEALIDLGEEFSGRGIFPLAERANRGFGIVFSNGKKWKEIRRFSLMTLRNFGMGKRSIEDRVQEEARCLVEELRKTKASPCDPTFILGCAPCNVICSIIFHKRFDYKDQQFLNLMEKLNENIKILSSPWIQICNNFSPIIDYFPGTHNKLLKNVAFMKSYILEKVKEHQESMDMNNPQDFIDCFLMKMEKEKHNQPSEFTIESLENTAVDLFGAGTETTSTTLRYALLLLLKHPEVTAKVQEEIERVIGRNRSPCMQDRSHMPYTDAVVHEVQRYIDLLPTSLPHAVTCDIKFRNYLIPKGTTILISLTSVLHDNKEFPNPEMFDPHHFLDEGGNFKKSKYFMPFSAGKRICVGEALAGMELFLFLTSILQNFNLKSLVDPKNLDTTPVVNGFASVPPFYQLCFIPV
CYP2C9 act: human CYP2C9 activators, primary screen, biochemical, luminescence. recombinant CYP2C9, luciferin-H conversion; active compounds read high; factor 1 = untreated enzyme, 0 = blocked. activation factor at 5 µM. 96,000 compounds, 1.4% hits. AID 1024, 2008;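 active means activation factor of 2 or more for CYP2C9 at a 5 µM dose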;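 further: 0 = sulfaphenazole-blocked wells and 1 = vehicle-only wells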
CYP2C19 inh: blockers of cytochrome P450 2C19 activity – biochemical, luminescence, ADME assay, primary screen; CYP2C19 Supersomes, luciferin-H EGE luminescence, 30 min; inhibition, % at 5 µM; 96,000 compounds, 21% hits;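 active means CYP2C19 inhibition above a set limit at 5 µM in the primary screen, cut at about 50% in these data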;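 further: plate controls were negative control wells for no effect and 2.5 mM tranylcypromine positive control for full effect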
CYP2C19 act: human CYP2C19 activators, primary screen, biochemical, luminescence | AID 1025, 2008 | recombinant CYP2C19, luciferin-H EGE luminescence; active compounds read high; 0 = fully inhibited enzyme, 1 = untreated enzyme | activation factor at 5 µM | 96,000 tested, under 10 active;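 active means activation factor of at least 2 at 5 µM in the primary screen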;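 further: 0 = wells with 2.5 mM tranylcypromine and 1 = vehicle-only wells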
PostGolgi ctrl: growth inhibition of yeast control strain, primary screen, counter-screen for post-Golgi transport modulator project; efflux-deficient yeast background strain, growth absorbance A615, 16 h; inhibition, % at 10 µM; 98,000 compounds, 5% hits; AID 738, 2007
PostGolgi yeast: phenotypic screen on post-Golgi transport, primary screen | post-Golgi transport phenotypic cell assay | inhibition, % at 10 µM | 98,000 compounds, 0.9% hits;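 further: yeast cells grown in 1536-well plates; yeast grown about 18 h at 30C before absorbance read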
Starred values were filed as active, the others as inactive; x = not tested or not shown. Hits are enriched below; roughly 32% of the tested compounds scored in any of these assays. Unless noted, no stated cut-off is given here; in the data, active means inhibition above about 30%; inactive means the rest.

SMILES	CYP2C9 inhib	CYP2C9 act	CYP2C19 inh	CYP2C19 act	PostGolgi ctrl	PostGolgi yeast
Clc1ccc(CN=C2Nc3ccccc3CS2)cc1	33	0.7	86*	0.1	12	-6
CCCOc1ccc2[nH]cc(C(=O)O)c(=O)c2c1	-1	1	14	0.9	-8	3
CCn1c(=O)c(C(=O)CN(C)Cc2cccc(OC)c2OC)c(N)n(Cc2ccccc2)c1=O	34	0.7	67*	0.3	1	1
CCOC(=O)c1cnc(SCC(=O)N2CCN(c3ccccc3)CC2)nc1N	32	0.7	26	0.7	23	-1
CC(C)CNC(=O)c1ccccc1NC(=O)CN(c1ccc2c(c1)OCCO2)S(C)(=O)=O	93*	0.1	35	0.7	9	-13
CCOc1cc(-n2cnnn2)c(OCC)cc1NC(=O)c1cnccn1	5	1	15	0.8	x	x
COc1ccc(CC(=O)OC(C)CN2CCCC2)cc1 (stereo unspecified)	7	0.9	8	0.9	-8	0
O=C(Nc1ccn(Cc2c(F)c(F)cc(F)c2F)n1)c1ccc(COc2ccccc2Cl)cc1	66*	0.3	32	0.7	7	5
CCOc1ccc(C2=Nn3cnnc3SC2)cc1	27	0.7	95*	0	22	-6
CCC(C(=O)Nc1cnccn1)c1ccccc1 (stereo unspecified)	18	0.8	60*	0.4	2	5
CC(C)C(NC(=O)C1CCCCC1)C(=O)Nc1ccncc1 (stereo unspecified)	92*	0.1	96*	0	3	3
Fc1ccc(Cn2c(-c3cscn3)nc3ccccc32)c(Cl)c1	-7	1.1	-8	1.1	34*	3
O=C(O)c1cccc(CSc2nnc(COc3ccccc3)o2)c1	4	1	9	0.9	-10	1
C=CCn1c(N)nc2ccccc21	23	0.8	-1	1	-2	-1
O=S(=O)(c1ccc(S(=O)(=O)N2CCCC2)cc1)N1CCCCCC1	8	0.9	19	0.8	-2	0
CCC(=O)N(Cc1cc2cc(OC)ccc2[nH]c1=O)c1cc(C)ccc1C	20	0.8	-5	1	11	-5
Cc1ccc(S(=O)(=O)NC(C)CCc2ccccc2)cc1 (stereo unspecified)	40	0.6	10	0.9	28	-11
Cc1ccccc1N(CC(=O)N/N=C/c1cc(C)n(-c2ccccc2C)c1C)S(C)(=O)=O	58*	0.4	10	0.9	7	-1
CNc1nc(NCCOC23CC4CC(CC(C4)C2)C3)nc(OCC(F)(F)F)n1	21	0.8	46	0.5	27	3
Cc1nc2c(-c3ccccc3)c(C)nn2c(C)c1CCC(=O)NC(C)CCc1ccco1 (stereo unspecified)	38	0.6	52*	0.5	13	0
COc1cccc(-c2nnc(SCC(=O)N3CCCC3=O)n2-c2ccccc2)c1	34	0.7	43	0.6	0	-2
Cc1ccc2[nH]c3c(c2c1)CN(C(=O)CN1CCCc2ccccc21)CC3	5	1	39	0.6	19	-9
CC(CN(C(N)=O)c1ccccc1O)C(=O)O (stereo unspecified)	-38	1.4	-18	1.2	0	-3
Cc1nc(NCc2ccc3c(c2)OCO3)c2nnn(Cc3ccccc3)c2n1	13	0.9	17	0.8	-5	4
CCOC(=O)N1CCN(C(=O)CCn2nc(-c3ccc(Cl)cc3)ccc2=O)CC1	13	0.9	10	0.9	7	-3
SMILES	CYP2C9 inhib	CYP2C9 act	CYP2C19 inh	CYP2C19 act	PostGolgi ctrl	PostGolgi yeast
Cc1c(N2C(=O)CSC23C(=O)Nc2ccccc23)c(=O)n(-c2ccccc2)n1C (stereo unspecified)	-3	1	22	0.8	40*	-7
Cc1nc2c(sc3nc4c(cc32)COC(C)(C)C4)c(=O)n1Cc1ccccc1	40	0.6	28	0.7	7	-3
O=C1Nc2ccccc2C(O)(C(=O)NCc2ccco2)N1c1ccc(Cl)c(Cl)c1 (stereo unspecified)	22	0.8	17	0.8	3	-2
NC(=O)CSc1nc(O)cc(=O)n1-c1ccccc1	-6	1.1	-6	1.1	17	-5
CS(=O)(=O)N(CC(=O)Nc1ccccc1Sc1ccccc1)c1cccc(Br)c1	66*	0.3	14	0.9	41*	9
CCOC(=O)CSc1n[nH]c(NC(=O)c2ccc(F)cc2)n1	21	0.8	53*	0.5	11	4
COc1ccccc1N1CCN(C(=O)C(=O)N/N=C/c2cccc(O)c2)CC1	17	0.8	14	0.9	26	4
Cc1ccc(-n2c3c(c(=O)[nH]c2=O)C(NS(=O)(=O)c2ccc(C)cc2)(C(F)(F)F)C(=O)N3)cc1 (stereo unspecified)	-20	1.2	-7	1.1	-1	-1
COc1ccccc1NC(=S)N(CCc1nc2cc(C)c(C)cc2[nH]1)Cc1cccnc1	-82	1.8	19	0.8	14	6
CCOC(=O)C(C)n1nc(/C=C/c2ccccc2)ccc1=O (stereo unspecified)	71*	0.3	28	0.7	19	8
Cc1ccccc1N(C)S(=O)(=O)c1ccc2[nH]cc(C(=O)NCC3CCCO3)c(=O)c2c1 (stereo unspecified)	91*	0.1	53*	0.5	6	-8
COc1ccc(CCNC(=O)c2cc(-c3cc(C)c(C)cc3O)n[nH]2)cc1OC	22	0.8	10	0.9	-4	4
C=CCNS(=O)(=O)c1ccc(OC)c(C)c1	-171	2.7*	30	0.7	0	8
CN(C)c1nc(-c2ccccn2)nnc1-c1ccccc1	15	0.8	51*	0.5	12	4
N#Cc1c(-n2cccc2/C=N/O)sc2c1CCCC2	-176	2.8*	40	0.6	9	-5
COc1ccc(-n2c(Cc3cccs3)nnc2SCC(=O)Nc2ccc3c(c2)OCCO3)cc1	61*	0.4	56*	0.4	6	-7
O=C(c1ccccc1)c1ccc(OCCCN2CCCCC2)cc1	-6	1.1	-18	1.2	6	9
CCNC(=O)COc1ccc(Br)cc1Cl	57*	0.4	73*	0.3	-3	1
CCCC1(c2ccccc2)NC(=O)N(CC(=O)Nc2sc(-c3ccccc3)cc2C(=O)OCC)C1=O (stereo unspecified)	60*	0.4	5	0.9	2	6
CS(=O)(=O)N(CC(=O)NC1CCCCCC1)Cc1ccc(Cl)cc1	15	0.8	23	0.8	13	-2
CC1(C)CC(=O)C2=C(C1)Nc1cc3c(cc1C2c1ccc(F)cc1)OCO3 (stereo unspecified)	23	0.8	12	0.9	6	3
Cc1nc(COC(=O)c2ccc(CO)cc2)cs1	30	0.7	64*	0.4	-4	-3
CCCCSc1nnc(CSc2nc3nc(C)cc(C)n3n2)o1	6	0.9	40	0.6	-2	7
